Measurements reported in ChEMBL document CHEMBL2218924, “A broad activity screen in support of a chemogenomic map for kinase signalling research and drug discovery” (Biochem J, 2013).

Target: Angiopoietin-1 receptor (Homo sapiens) (UniProt Q02763)
Settings: at 10 µM

Angiopoietin-1 receptor (Homo sapiens), sequence (Q02763 whole entry): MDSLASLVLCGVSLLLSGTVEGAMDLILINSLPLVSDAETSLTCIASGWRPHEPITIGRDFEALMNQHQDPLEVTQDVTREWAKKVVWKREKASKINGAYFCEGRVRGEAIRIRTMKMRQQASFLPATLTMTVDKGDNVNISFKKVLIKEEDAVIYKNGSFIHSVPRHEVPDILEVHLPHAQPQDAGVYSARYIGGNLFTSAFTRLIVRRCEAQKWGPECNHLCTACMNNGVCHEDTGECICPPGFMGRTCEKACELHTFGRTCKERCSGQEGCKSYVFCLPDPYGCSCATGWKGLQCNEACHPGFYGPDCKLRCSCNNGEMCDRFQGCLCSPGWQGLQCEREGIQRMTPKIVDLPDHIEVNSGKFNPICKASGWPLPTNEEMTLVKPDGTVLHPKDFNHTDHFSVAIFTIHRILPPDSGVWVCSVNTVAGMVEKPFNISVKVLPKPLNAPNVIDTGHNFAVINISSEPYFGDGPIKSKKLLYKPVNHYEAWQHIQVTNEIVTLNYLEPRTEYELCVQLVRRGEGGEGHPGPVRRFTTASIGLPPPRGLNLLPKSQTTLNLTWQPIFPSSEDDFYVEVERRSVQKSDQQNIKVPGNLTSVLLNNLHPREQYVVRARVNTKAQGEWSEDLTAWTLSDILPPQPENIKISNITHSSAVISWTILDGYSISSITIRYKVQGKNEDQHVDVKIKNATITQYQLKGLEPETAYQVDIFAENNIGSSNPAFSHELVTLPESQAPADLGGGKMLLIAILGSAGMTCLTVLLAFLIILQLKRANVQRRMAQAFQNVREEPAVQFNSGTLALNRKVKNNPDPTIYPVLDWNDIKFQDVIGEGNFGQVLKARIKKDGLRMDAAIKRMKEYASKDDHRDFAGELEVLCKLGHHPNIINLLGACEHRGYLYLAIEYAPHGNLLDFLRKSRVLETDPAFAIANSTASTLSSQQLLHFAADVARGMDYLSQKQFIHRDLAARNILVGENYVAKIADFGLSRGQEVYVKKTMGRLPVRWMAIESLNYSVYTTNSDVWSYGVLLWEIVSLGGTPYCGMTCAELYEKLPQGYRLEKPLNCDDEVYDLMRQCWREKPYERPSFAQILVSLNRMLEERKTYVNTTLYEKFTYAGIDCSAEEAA

| Compound | residual activity |
| --- | --- |
| Nc1nc(Nc2ccc(S(N)(=O)=O)cc2)nn1C(=S)Nc1c(F)cccc1F | -2% |
| NC(=O)c1ccc2[nH]c(-c3ccc(Oc4ccc(Cl)cc4)cc3)nc2c1 | 131% |
| CC(=O)c1ccc(N2CCOCC2)cc1O | 83% |
| CO[C@H]1[C@@H](OC)C[C@H](C)[C@@H](OC)C2=CC(=O)C=C(NC(=O)/C(C)=C/C=C/[C@H](OC)[C@@H](OC(N)=O)/C(C)=C/[C@@H]1C)C2=O | 76% |
| N#CC(C#N)=C(N)/C(C#N)=C/c1ccc(O)cc1 | 74% |
| O=C1Nc2cc(Br)ccc2/C1=C1/Nc2ccccc2/C1=N\O | 79% |
| c1ccc(-c2n[nH]c3c2oc2ccccc23)cc1 | 58% |
| COc1cc2ncnc(Nc3ccc(NC(=O)c4ccccc4)cc3)c2cc1OC | 65% |
| COc1cc2ncc(-c3ccccc3)nc2cc1OC | 80% |
| CN(C)c1ccc(/C=C2\C(=O)Nc3ccccc32)cc1 | 70% |
| Oc1ccc(-c2nc(-c3ccc(F)cc3)c(-c3ccncc3)[nH]2)cc1 | 49% |
| COc1ccc(C(=O)Nc2sc3c(c2C(N)=O)CCCC3)cc1OC | 59% |
| CCN(CC)C(=O)c1ccc(Nc2nc(OCC3CCCCC3)c3nc[nH]c3n2)cc1 | 8% |
| C[C@@H](N)[C@H]1CC[C@H](C(=O)Nc2ccncc2)CC1 | 78% |
| N#C/C(=C(\N)Sc1ccc(N)cc1)c1ccccc1C(F)(F)F | 87% |
| c1ccc2c(-c3ccncc3)c[nH]c2c1 | 88% |
| O=C(O)c1ccc2c3c1cccc3c(=O)n1c3ccccc3nc21 | 99% |
| Nc1ccc2ncnc(NCCc3ccc(Oc4ccccc4)cc3)c2c1 | 66% |
| O=C(Nc1cccc(Nc2nccc(Nc3cccc(C(F)(F)F)c3)n2)c1)C1CC1 | 70% |
| Ic1cccc(CSc2nnc(-c3ccncc3)o2)c1 | 84% |
| CN(C)CCCn1cc(C2=C(c3c[nH]c4ccccc34)C(=O)NC2=O)c2ccccc21 | 60% |
| O=C1NC(=O)/C(=C/c2ccc3c(c2)OC(F)(F)O3)S1 | 85% |
| Oc1c2ccccc2c2c3c(cccc13)N=N2 | 63% |
| CO[C@H]1C[C@@H]2CC[C@@H](C)[C@@](O)(O2)C(=O)C(=O)N2CCCC[C@H]2C(=O)O[C@H]([C@H](C)C[C@@H]2CC[C@@H](O)[C@H](OC)C2)CC(=O)[C@H](C)/C=C(\C)[C@@H](O)[C@@H](OC)C(=O)[C@H](C)C[C@H](C)/C=C/C=C/C=C/1C | 96% |
| Cc1cc(Nc2nc(-c3ccccc3)nc3ccccc23)n[nH]1 | 6% |
| COc1cc2ncnc(N3CCN(C(=O)Nc4ccc(Oc5ccccc5)cc4)CC3)c2cc1OC | 69% |
| Cc1nc2cc3nc(-c4cccs4)cnc3cc2n1C | 61% |
| CCC(=O)Nc1ccc2ncnc(Nc3cccc(Br)c3)c2c1 | 70% |
| CC#CC(=O)Nc1cc2c(Nc3ccc(F)c(Cl)c3)ncnc2cn1 | 57% |
| Cn1cnc2cc3c(Nc4cccc(Br)c4)ncnc3cc21 | 34% |

Target: High affinity nerve growth factor receptor (Homo sapiens) (UniProt P04629)
Settings: at 1 µM

High affinity nerve growth factor receptor (Homo sapiens), sequence (P04629 33-796 limits assumed): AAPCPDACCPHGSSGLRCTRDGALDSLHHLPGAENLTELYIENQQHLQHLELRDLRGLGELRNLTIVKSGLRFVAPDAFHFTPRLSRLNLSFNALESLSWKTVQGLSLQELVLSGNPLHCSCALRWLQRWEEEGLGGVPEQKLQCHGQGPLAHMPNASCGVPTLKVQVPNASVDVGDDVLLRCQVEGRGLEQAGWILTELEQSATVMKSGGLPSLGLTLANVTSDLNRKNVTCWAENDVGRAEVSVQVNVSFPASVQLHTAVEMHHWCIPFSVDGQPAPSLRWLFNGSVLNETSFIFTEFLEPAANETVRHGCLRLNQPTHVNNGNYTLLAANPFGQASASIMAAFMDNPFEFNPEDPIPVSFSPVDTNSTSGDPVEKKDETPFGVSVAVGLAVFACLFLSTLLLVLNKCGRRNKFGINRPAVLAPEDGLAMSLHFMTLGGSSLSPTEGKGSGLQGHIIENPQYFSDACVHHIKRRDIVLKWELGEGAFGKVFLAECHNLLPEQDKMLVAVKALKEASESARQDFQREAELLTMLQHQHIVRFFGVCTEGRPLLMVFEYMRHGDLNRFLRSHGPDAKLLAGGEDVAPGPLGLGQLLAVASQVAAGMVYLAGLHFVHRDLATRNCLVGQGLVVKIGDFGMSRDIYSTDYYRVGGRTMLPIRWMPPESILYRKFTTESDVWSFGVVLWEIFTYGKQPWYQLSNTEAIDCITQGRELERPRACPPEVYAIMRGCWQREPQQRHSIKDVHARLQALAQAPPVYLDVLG

| Compound | residual activity |
| --- | --- |
| Nc1nc(Nc2ccc(S(N)(=O)=O)cc2)nn1C(=S)Nc1c(F)cccc1F | 0% |
| NC(=O)c1ccc2[nH]c(-c3ccc(Oc4ccc(Cl)cc4)cc3)nc2c1 | 78% |
| CO[C@H]1[C@@H](OC)C[C@H](C)[C@@H](OC)C2=CC(=O)C=C(NC(=O)/C(C)=C/C=C/[C@H](OC)[C@@H](OC(N)=O)/C(C)=C/[C@@H]1C)C2=O | 120% |
| N#CC(C#N)=C(N)/C(C#N)=C/c1ccc(O)cc1 | 121% |
| O=C1Nc2cc(Br)ccc2/C1=C1/Nc2ccccc2/C1=N\O | 0% |
| c1ccc(-c2n[nH]c3c2oc2ccccc23)cc1 | 32% |
| COc1cc2ncnc(Nc3ccc(NC(=O)c4ccccc4)cc3)c2cc1OC | 73% |
| COc1cc2ncc(-c3ccccc3)nc2cc1OC | 39% |
| COc1cc2ncnc(Nc3ccc(Oc4ccccc4)cc3)c2cc1OC | 135% |
| CN(C)c1ccc(/C=C2\C(=O)Nc3ccccc32)cc1 | 10% |
| O=C1Nc2ccccc2/C1=C1/Nc2ccccc2/C1=N\OCCC(O)CO (centres undefined) | -1% |
| Oc1ccc(-c2nc(-c3ccc(F)cc3)c(-c3ccncc3)[nH]2)cc1 | 107% |
| COc1ccc(C(=O)Nc2sc3c(c2C(N)=O)CCCC3)cc1OC | 58% |
| N#CCCc1ccc2c(c1)-c1[nH]c3ccc([N+](=O)[O-])cc3c1CC(=O)N2 | 54% |
| CCN(CC)C(=O)c1ccc(Nc2nc(OCC3CCCCC3)c3nc[nH]c3n2)cc1 | 8% |
| C[C@@H](N)[C@H]1CC[C@H](C(=O)Nc2ccncc2)CC1 | 112% |
| N#C/C(=C(\N)Sc1ccc(N)cc1)c1ccccc1C(F)(F)F | 90% |

| Compound | residual activity |
| --- | --- |
| c1ccc2c(-c3ccncc3)c[nH]c2c1 | 91% |
| O=C(O)c1ccc2c3c1cccc3c(=O)n1c3ccccc3nc21 | 78% |
| Nc1ccc2ncnc(NCCc3ccc(Oc4ccccc4)cc3)c2c1 | 89% |
| O=C(Nc1cccc(Nc2nccc(Nc3cccc(C(F)(F)F)c3)n2)c1)C1CC1 | 18% |
| N#Cc1cnc2cnc(NCc3cccnc3)cc2c1Nc1ccc(F)c(Cl)c1 | 101% |
| Ic1cccc(CSc2nnc(-c3ccncc3)o2)c1 | 87% |
| CN(C)CCCn1cc(C2=C(c3c[nH]c4ccccc34)C(=O)NC2=O)c2ccccc21 | 48% |
| O=C1Nc2ccc(Br)cc2/C1=C\c1cc2c([nH]1)CCCC2 | 19% |
| O=C1NC(=O)/C(=C/c2ccc3c(c2)OC(F)(F)O3)S1 | 86% |
| Oc1c2ccccc2c2c3c(cccc13)N=N2 | 10% |
| CO[C@H]1C[C@@H]2CC[C@@H](C)[C@@](O)(O2)C(=O)C(=O)N2CCCC[C@H]2C(=O)O[C@H]([C@H](C)C[C@@H]2CC[C@@H](O)[C@H](OC)C2)CC(=O)[C@H](C)/C=C(\C)[C@@H](O)[C@@H](OC)C(=O)[C@H](C)C[C@H](C)/C=C/C=C/C=C/1C | 89% |
| Cc1cc(Nc2nc(-c3ccccc3)nc3ccccc23)n[nH]1 | -2% |
| COc1cc2ncnc(N3CCN(C(=O)Nc4ccc(Oc5ccccc5)cc4)CC3)c2cc1OC | 71% |
| Cc1nc2cc3nc(-c4cccs4)cnc3cc2n1C | 72% |
| CCC(=O)Nc1ccc2ncnc(Nc3cccc(Br)c3)c2c1 | 97% |
| CC#CC(=O)Nc1cc2c(Nc3ccc(F)c(Cl)c3)ncnc2cn1 | 91% |
| Cn1cnc2cc3c(Nc4cccc(Br)c4)ncnc3cc21 | 87% |
